# A selection: hits, their analogues and other compounds. The true share with any hit is near 11%.
# NS1 inh: blocks influenza NS1 protein function; Potency, µM (titrated, usually from 46.1 µM), without a hit: at the top dose activity, positive = more growth; 270,000 compounds, 0.4% hits; calls by dose curve; also: actives are rising curves; nearly all actives have a fitted effect of over 50% in size
#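 Read-out: OD600 growth recovery of NS1-expressing budding yeast. Cells grown overnight at 30C in -URA glucose medium, washed, resuspended and diluted 1:100 in 2% galactose assay medium, pH 6.0. Same strain lacking NS1 served as positive control.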
# AMA1 RON2 block: disrupts binding of P. falciparum AMA1 to RON2; AlphaScreen AMA1-biotinylated RON2 peptide binding; Potency, µM (doses to about 58.2 µM), inactives show top-dose activity change, negative = inhibition, actives largely listed as inhibitors; 360,000 compounds, 0.2% hits; AID 720542;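 also: 0% = vehicle wells and -100% = peptide control; nearly all actives have a fitted effect of over 45% in size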
#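 AMA1 (3D7) with his tag at 25 nM final met compounds first, then biotinylated RON2 peptide at 25 nM; detection used donor plus acceptor beads, 10 µg/mL apiece, read by AlphaScreen after 30 min at room temperature.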
# Pf growth 48h: P. falciparum growth inhibition at 48 hours (one generation); P. falciparum luciferase growth in erythrocytes, 48 h; Potency, µM (series often up to 28.7 µM), for the others: at the highest dose activity change, negative = inhibition, hits mostly inhibitors; 310,000 compounds, 5.9% hits; also: % is scaled to controls: 0 for no effect and ±100 for the full control effect
#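 Erythrocytes infected with P. falciparum carrying an integrated firefly luciferase reporter (2% hematocrit, 0.1% parasitemia final) were exposed to compounds in RPMI 1640 with 0.5% Albumax at 37 C, 5% CO2. Growth inhibition was scored as reduced luminescence.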
# Pf growth 96h: inhibits malaria parasite growth, 96 h; AID 504834; P. falciparum luciferase reporter growth, 96 h; Potency, µM (titrated, usually from 28.7 µM), without a hit: at the top dose activity change, negative = inhibition, actives largely listed as inhibitors; 320,000 compounds, 6.9% hits; also: % is scaled to controls: 0 for no effect and ±100 for the full control effect
#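 Two parasite generations (96 h, 37 C, 5% CO2) of compound exposure in infected erythrocytes (0.05% parasitemia, 2% hematocrit). Luciferase-reporter P. falciparum; decreased luminescence indicates inhibited growth, aimed at apicoplast-acting delayed death.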
# Sm TGR block: blocks Schistosoma mansoni thioredoxin glutathione reductase; Q962Y6; purified TGR, DTNB reduction, TNB absorbance 405 nm; Potency, µM (titrated, usually from 114 µM), without a hit: top-dose activity change, negative = inhibition, most hits filed as inhibitors; 360,000 compounds, 3% hits; AID 485364; also: % is scaled to controls: 0 for no effect and ±100 for the full control effect; nearly all actives have a fitted effect of over 60% in size
#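 Kinetic colorimetric format: TGR-catalysed, NADPH-driven DTNB reduction monitored via TNB absorbance. Enzyme dispensed at 20 nM; compound exposure 15 min at room temperature before reaction start.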
# Numbers without * were called inactive; ? = inconclusive; nt = no result given; [ ] = dose if it differs, or a comment. Unless noted, calls follow the shape of the dose curve; as a rule, active = well fitted curve in the direction sought with a large enough effect; inconclusive = small, poorly fitted or top-dose-only effect, or another doubt; inactive = no such curve, though single readings can be large; an effect the other way counts as inactive or inconclusive. Potency is read from the fitted curve at half-maximal effect.
SMILES,NS1 inh,AMA1 RON2 block,Pf growth 48h,Pf growth 96h,Sm TGR block
CCOc1cc2c(c3c1C(c1ccccc1)N(S(=O)(=O)c1ccc(C)cc1)C3)C(=O)C=CC2=O (stereo not given),nt,-29%,nt,nt,nt
O=C(N/N=C/C(Br)=C/c1ccccc1)c1ccncc1,-32%,103%,10µM*,15µM*,-24%
COc1ccc(NC(=O)C(c2ccc(Cl)cc2)C(C)C)cn1 (stereo not given),-53%,5%,1.5µM*,?,4%
O=C1C=C(NC2CCCCC2)CCC1,nt,11%,13µM*,13µM*,-7%
CC(=O)Nc1ccc2c(c1)nc(C)n2Cc1ccccc1,14%,-1%,5%,0.41µM*,-2%
CCCc1sc(N/N=C/c2ccccn2)nc1-c1ccc(Br)cc1,9%,57%,1.7µM*,9%,4%
O=C(NC1(C(F)(F)F)Oc2ccccc2O1)N1CCCC1,-10%,2%,4%,17%,40µM*
CCc1cccc2c(C(=O)COC(=O)/C=C/c3ccccc3OC)c[nH]c12,16%,-11%,?,13µM*,-3%
Cc1ccc(C(=O)OCC(=O)N2CCC(C)CC2)cc1S(=O)(=O)N1CCOCC1,nt,-8%,nt,nt,nt
COc1ccc(-c2cc(C(=O)N(C)Cc3cccc(OC)c3OC)c3ccccc3n2)cc1OC,-1%,-7%,9.3µM*,?,-6%
O=C(COC(=O)/C=C/c1cccs1)Nc1ccc(Cl)cc1F,nt,11%,nt,nt,nt
CCOC(=O)N1CCC(NC(=O)CSCc2nc(-c3sccc3C)oc2C)CC1,0%,-2%,nt,?,40µM*
COc1cccc(N2CC(C(=O)NC3CCCCC3)CC2=O)c1 (stereo not given),-11%,11%,8%,nt,3%
O=C(CN1CCOC1=O)N1CCCC(N2CCN(c3cccc(C(F)(F)F)c3)CC2)C1 (stereo not given),4%,-3%,3%,-23%,40µM*
Cc1cccc(C)c1OCC(=O)Nc1ccccc1N1CCCCC1,14%,-6%,12µM*,?,11%
COc1cccc(/C=C2\SC(=S)N(NS(=O)(=O)c3ccccc3)C2=O)c1OC,-48%,11%,18%,34%,-1%
COc1cc(/C=C/C(=O)Nc2ccc3[nH]c(=O)[nH]c3c2)cc(OC)c1OC,10%,12%,10µM*,-10%,-15%
COc1ccc2nc(N3CCCC3)c(C#N)cc2c1,-15%,39%,nt,8.3µM*,-1%
COc1ccc(-c2c[n+]3c(n2-c2ccccc2)CCCCC3)cc1,4%,3%,1µM*,?,3%
COc1ccc(NC(=O)C2=C(C)Nc3nc(CCCO)nn3C2c2ccc(O)cc2)cc1 (stereo not given),nt,nt,nt,nt,2%
CCc1nn(C(C)C(=O)Nc2cccc(C)c2C)c(=O)c2cc3occc3n12 (stereo not given),-13%,2%,9.3µM*,-11%,-7%
Cc1ccc(-c2noc(C3CCCN(C(=O)c4ccc(C(C)(C)C)cc4)C3)n2)o1 (stereo not given),8%,-10%,?,14%,3%
C=CCNC(=O)/C(=C/c1cn(-c2ccccc2)nc1-c1cccc([N+](=O)[O-])c1)NC(=O)c1ccccc1,11%,-4%,?,4.1µM*,0%
COc1ccc(CCNC(=O)c2sc3nc4n(c(=O)c3c2C)CCC4)cc1,nt,-14%,-23%,?,4%
COc1ccc(CC(=O)NCc2ccc3c(c2)CCN3C(C)=O)cc1,nt,nt,nt,nt,6%
SMILES,NS1 inh,AMA1 RON2 block,Pf growth 48h,Pf growth 96h,Sm TGR block
CC(C)N(Cc1ccccc1)C(=O)c1ccc2nsnc2c1,0%,-9%,23%,?,0%
CC1=C(C(=O)OCc2ccccc2)C(c2ccc(Cl)cc2)NC(=O)N1CCCCCC(=O)O (stereo not given),-3%,-2%,?,12µM*,-19%
CCCC(=O)N1CCN(c2nc3c(OC)ccc(Cl)c3s2)CC1,-8%,2%,1%,?,-8%
CC1Cc2ccccc2N1C(=O)Cn1cnc2c1c(=O)n(C)c(=O)n2C (stereo not given),21%,-9%,12%,23%,-4%
O[C@@H]1[C@@H](O)C=C2CCN3Cc4cc5c(cc4[C@H]1C23)OCO5 (stereo not given in full),nt,5%,0.33µM*,0.29µM*,-7%
COc1ccc(N2C(=O)N3[C@@H]4c5ccccc5OC[C@@H]4[C@@H](c4ccccc4)[C@@]3(C)C2=O)cc1,nt,2%,nt,nt,nt
Cc1ccc(N2CC(C(=O)NCc3nnnn3-c3ccc(C)c(C)c3)CC2=O)cc1C (stereo not given),nt,nt,nt,nt,4%
O=C(NCCSCc1ccc(Cl)cc1)c1cccs1,-44%,13%,3.3µM*,10µM*,4%
CN(C)CCCNC(=O)c1ccccn1,-4%,40%,nt,1%,0%
Cc1ccc(C2(c3noc(CN(C)Cc4cnn(C)c4)n3)CCCC2)cc1,5%,-14%,11%,12µM*,0%
COc1ccc(Cc2nnc(NC(=O)C3CC(=O)N(c4ccccc4)C3)s2)cc1OC (stereo not given),-8%,-24%,0%,2.9µM*,5%
CC1CCN(CC(O)Cn2c3ccccc3c3ccccc32)CC1 (stereo not given),4%,-5%,?,?,0%
CCOc1ccc(N(CC(=O)NCC2CCCO2)C(=O)CCC(=O)Nc2nccs2)cc1 (stereo not given),1%,-1%,5%,50%,2%
Cc1ccc(SCC(=O)Nc2ccccc2N2CCOCC2)cc1,-39%,-2%,-12%,?,4%
CC(C)(C)OC(=O)N[C@@H](COCc1ccccc1)C(=O)N[C@@H](CO)[C@H](O)[C@@H]1C[C@@H]1C(=O)NC1CCCCC1,-13%,26%,?,?,0%
CCC1(C)Cc2c(sc(NC(=S)NC(=O)c3ccccc3)c2C#N)CO1 (stereo not given),8%,2%,25%,57%,?
O=C1Nc2ccccc2C12NCCc1c2[nH]c2ccccc12 (stereo not given),-9%,-3%,6.6µM*,nt,-21%
CCOC(=O)C1=C(C)NC(C)=C(C(=O)OCC)C1c1ccc(C)o1,0%,11%,?,?,?
O=C(NCc1cccs1)c1cccc(S(=O)(=O)N2CCCCC2)c1,-10%,-2%,-12%,nt,27%
O=C(NCc1ccc2c(c1)OCO2)c1ccccc1,nt,-20%,13%,22%,3%
O=C(NC(Cc1ccccc1)c1nc2ccccc2[nH]1)c1cccc([N+](=O)[O-])c1 (stereo not given),-6%,-3%,?,12µM*,1%
CCCC(c1nnnn1C(C)(C)CC)N(CCCO)Cc1cc2cc(C)cc(C)c2[nH]c1=O (stereo not given),-4%,-2%,?,?,9%
O=C(Nc1cccnc1)c1ccc(Br)c(S(=O)(=O)N2CCCC2)c1,-2%,-7%,13µM*,?,-4%
CCCCC/C=N/NC(=O)c1[nH]c2ccc([N+](=O)[O-])cc2c1C,3%,57%,?,10µM*,5%

# Source: PubChem
